Measured values reported in PubChem BioAssay (EPA / NIEHS).
Activity calls are given as the source filed them. How the source made its calls: active means hit-call score of the fitted dose curve at least 0.9, where 1 is the maximum; inactive means score below 0.9.

What was measured:
[1] = biological target: Nuclear respiratory factor 1 (Homo sapiens) (UniProt Q16656); test: ATG_NRF1_CIS: Attagene CIS-FACTORIAL HepG2 Assay for human Nuclear Respiratory Factor 1 (NRF1) Orphan Gene (AID 2282987); details: HepG2 NRF1 cis-element reporter, Attagene multiplex; actives raise or lower the signal
Procedure, shortened: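 Transcriptional reporter readout, one component of a 52-endpoint multiplexed HepG2 panel. Exposure 24 h; mRNA detected via RT-PCR and fluorescent capillary electrophoresis; fitting in both directions against DMSO.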

[2] = ATG_NFI_CIS: Attagene CIS-FACTORIAL HepG2 Assay for human Nuclear Factor I (NFI) (AID 2282989); details: HepG2 cis-regulatory reporter, NFI response element transcription; actives raise or lower the signal
Procedure, shortened: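 HepG2 cells transiently transfected with cis-element-driven multiplexed reporter transcription units, dosed for 24 h. Reporter mRNA quantified by RT-PCR, fluorescent labelling, HpaI digestion and capillary electrophoresis; bidirectional fit versus DMSO baseline.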

[3] = biological target: Myc proto-oncogene protein (Homo sapiens) (UniProt P01106); test: ATG_Myc_CIS: Attagene CIS-FACTORIAL HepG2 Assay for human Myelocytomatosis (Myc) Proto-Oncogene Transcription Factor (AID 2282990); details: HepG2, Attagene cis-reporter transcription factor activity; actives raise or lower the signal
Procedure, shortened: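 Multiplexed cis-reporter transcription in HepG2 cells after 24 h chemical treatment. Reporter mRNA measured by RT-PCR and capillary electrophoresis fluorescence; activity fitted bidirectionally against DMSO control.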

[4] = ATG_NF_kB_CIS: Attagene CIS-FACTORIAL HepG2 Assay for human Nuclear Factor Kappa B (NF-kB) (AID 2282991); details: HepG2 Attagene cis-factorial NF-kB reporter mRNA; actives raise or lower the signal
Procedure, shortened: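 HepG2, transient multi-reporter transfection, cis promoter elements (endogenous TFs). 24 h exposure. Total RNA → RT → PCR → 6-FAM label → HpaI → CE. Gain/loss vs DMSO.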

[5] = ATG_NRF2_ARE_CIS: Attagene CIS-FACTORIAL HepG2 Assay for human Nuclear Factor Erythroid 2 Related Factor 2 (NFR2) response to Antioxidant Response Elements (ARE) (AID 2282992); details: HepG2 Attagene ARE/NRF2 reporter, transcription factor activity; actives raise or lower the signal
Procedure, shortened: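 Transient MRTU transfection of HepG2; 24 h compound exposure; TriZol RNA, RT with oligo(dT), PCR, 6-FAM primer extension, HpaI cut, CE. Bidirectional fit vs DMSO.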

[6] = ATG_Oct_MLP_CIS: Attagene CIS-FACTORIAL HepG2 Assay for human Octamer-Binding Transcription Factor (Oct) (AID 2282993); details: HepG2 Attagene cis-factorial Oct reporter, mRNA; actives raise or lower the signal
Procedure, shortened: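 HepG2 cells transiently transfected with cis-promoter-driven multiplexed reporter transcription units, dosed for 24 h. Reporter mRNA quantified by RT-PCR, fluorescent labelling, HpaI digestion and capillary electrophoresis; bidirectional fits versus DMSO baseline.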

[7] = biological target: Cellular tumor antigen p53 (Homo sapiens) (UniProt P04637); test: ATG_p53_CIS: Attagene CIS-FACTORIAL HepG2 Assay for human p53 Transcription Factor (AID 2282994); details: HepG2 p53 cis-element reporter, Attagene mRNA; actives raise or lower the signal
Procedure, shortened: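 HepG2, transient MRTU transfection (cis promoter elements, endogenous TFs); 24 h dosing; RNA isolation, RT-PCR, 6-FAM primer extension, HpaI digest, CE fluorescence; bidirectional fit vs DMSO.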

Measured: AC50

Chain of Myc proto-oncogene protein (Homo sapiens) (P01106 whole entry, looked up): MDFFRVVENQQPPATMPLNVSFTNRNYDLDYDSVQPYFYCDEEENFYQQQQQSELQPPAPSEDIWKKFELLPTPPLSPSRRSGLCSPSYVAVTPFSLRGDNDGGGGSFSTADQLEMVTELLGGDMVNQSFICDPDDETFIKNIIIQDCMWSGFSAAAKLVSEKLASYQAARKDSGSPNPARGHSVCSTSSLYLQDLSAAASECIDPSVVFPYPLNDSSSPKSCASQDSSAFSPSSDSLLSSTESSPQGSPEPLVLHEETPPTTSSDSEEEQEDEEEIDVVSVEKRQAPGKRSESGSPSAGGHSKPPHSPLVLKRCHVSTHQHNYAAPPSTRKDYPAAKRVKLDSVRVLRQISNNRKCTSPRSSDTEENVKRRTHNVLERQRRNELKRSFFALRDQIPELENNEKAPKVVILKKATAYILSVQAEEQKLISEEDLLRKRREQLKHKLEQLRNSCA
Chain of Nuclear respiratory factor 1 (Homo sapiens) (Q16656 whole entry, looked up): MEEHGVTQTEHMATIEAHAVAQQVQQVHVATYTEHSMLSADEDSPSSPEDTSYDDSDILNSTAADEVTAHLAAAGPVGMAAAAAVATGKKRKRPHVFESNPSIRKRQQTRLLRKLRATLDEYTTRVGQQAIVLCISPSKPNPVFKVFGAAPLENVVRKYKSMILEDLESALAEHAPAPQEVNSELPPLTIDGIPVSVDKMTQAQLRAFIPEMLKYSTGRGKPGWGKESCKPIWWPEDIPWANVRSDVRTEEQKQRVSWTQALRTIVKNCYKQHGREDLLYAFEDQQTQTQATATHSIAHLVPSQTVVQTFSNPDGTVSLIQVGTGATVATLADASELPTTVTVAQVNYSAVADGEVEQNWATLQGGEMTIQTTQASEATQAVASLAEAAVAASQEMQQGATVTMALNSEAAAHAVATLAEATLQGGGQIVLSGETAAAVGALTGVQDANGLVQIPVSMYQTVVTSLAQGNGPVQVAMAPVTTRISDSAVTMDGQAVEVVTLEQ
Chain of Cellular tumor antigen p53 (Homo sapiens) (P04637 whole entry, looked up): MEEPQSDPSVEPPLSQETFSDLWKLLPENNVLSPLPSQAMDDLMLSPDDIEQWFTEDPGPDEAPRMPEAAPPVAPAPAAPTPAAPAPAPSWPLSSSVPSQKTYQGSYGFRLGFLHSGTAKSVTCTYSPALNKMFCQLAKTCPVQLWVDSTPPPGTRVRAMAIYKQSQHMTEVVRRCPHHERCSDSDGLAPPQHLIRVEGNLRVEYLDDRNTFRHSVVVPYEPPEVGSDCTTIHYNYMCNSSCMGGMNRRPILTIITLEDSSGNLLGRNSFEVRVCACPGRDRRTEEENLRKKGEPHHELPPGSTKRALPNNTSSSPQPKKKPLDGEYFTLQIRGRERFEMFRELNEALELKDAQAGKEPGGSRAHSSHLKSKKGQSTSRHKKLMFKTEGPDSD

O=C1CCCN1C1CCCCC1
not listed: [7]
inactive: all other assays above

CC(=O)OC1CCCCC1
not listed: [7]
inactive: all other assays above

Nc1ccc(Cl)c(N)c1
not listed: [7]
inactive: all other assays above

COC(=O)c1ccc(C(=O)OC)c(C(=O)OC)c1
not listed: [7]
inactive: all other assays above

NNS(=O)(=O)c1ccc(Oc2ccc(S(=O)(=O)NN)cc2)cc1
inactive: all assays above

CC(C)=NNC(N)=S
inactive: all assays above

Cn1ccnc1
inactive: all assays above

CC(C)(C)N
inactive: all assays above

CC(C)(C)NC(=O)[C@H]1CC[C@H]2[C@@H]3CC[C@H]4NC(=O)C=C[C@]4(C)[C@H]3CC[C@]12C
active: [5] 100 µM | [7] 38.7 µM
inactive: all other assays above

CCCCCCCCCCCC(=O)OCC
inactive: all assays above

CC=CC(=O)OCC(C)C
inactive: all assays above

CC1CC(=O)CC(C)(C)C1 (centres undefined)
inactive: all assays above

[Cl][Eu]([Cl])[Cl]
inactive: all assays above

c1ccc2cnccc2c1
inactive: all assays above

Cc1ccccc1CCO
inactive: all assays above

C=C1C[C@H]2[C@@H]3C=C(C)C4=CC(=O)CC[C@]4(C)[C@H]3CC[C@]2(C)[C@@]1(OC(C)=O)C(C)=O
inactive: [3] | [6] | [7]
active: [1] 88.1 µM | [2] 106 µM | [4] 63 µM | [5] 42.1 µM

CC(=O)c1ccc(S(=O)(=O)NC(=O)NC2CCCCC2)cc1
inactive: all assays above

CC(C)CC(=O)OCc1ccccc1
inactive: all assays above

Cc1cc(C)n(CO)n1
inactive: all assays above

CC1(C)CCC[C@]2(C)[C@H]3CC(=O)O[C@]3(C)CC[C@@H]12
active: [5] 30.3 µM
inactive: all other assays above

CCCCOCC(C)O (centres undefined)
inactive: all assays above

CC(C)COC(=O)CC(C(=O)OCC(C)C)S(=O)(=O)O (centres undefined)
inactive: all assays above

Oc1ccc(-c2ccccc2)c(Cl)c1
active: [2] 33.4 µM | [5] 22.7 µM | [6] 52.3 µM
inactive: all other assays above

CC1(C)[C@@H]2CC[C@@]1(C)C(=O)C2
inactive: all assays above

[Cl][Sc]([Cl])[Cl]
inactive: all assays above

CC1C(C)(C)C2=C(C(=O)CCC2)C1(C)C (centres undefined)
not listed: [7]
inactive: all other assays above

CCCCCC[C@@H](O)C/C=C\CCCCCCCC(=O)OCC(O)CO (some centres undefined)
active: [1] 179 µM | [3] 162 µM | [5] 87.9 µM | [7] 181 µM
inactive: [2] | [4] | [6]

CCCSSCCC
inactive: all assays above

CC(C)C(=O)OCCOc1ccccc1
not listed: [7]
inactive: all other assays above

C=CC(=O)O[C@H]1C[C@@H]2CC[C@@]1(C)C2(C)C
active: [3] 167 µM | [4] 181 µM | [5] 32.1 µM
inactive: all other assays above
